From PubChem BioAssay (EPA / NIEHS)
Calls of active or inactive are those of the source. The calls were made as follows: active = hit-call score of the fitted dose curve at least 0.9, where 1 is the maximum; inactive = score below 0.9.

experiment: ATG_TAL_CIS: Attagene CIS-FACTORIAL HepG2 Assay for human TAL Basal Promoter (AID 2282966); conditions: HepG2 Attagene cis-factorial TAL promoter reporter; actives raise or lower the signal
Description: ATG_CIS is a cell-based, multiplexed-readout assay that uses HepG2, a human liver cell line, with measurements taken at 24 hours after chemical dosing in a 24-well plate.ATG_TAL_CIS is one of 52 assay component(s) measured or calculated from the ATG_CIS assay. It is designed to make measurements of mRNA induction, a form of inducible reporter, as detected with fluorescence intensity signals by Reverse transcription polymerase chain reaction (RT-PCR) and Capillary electrophoresis technology.Data from the assay component ATG_TAL_CIS was analyzed into 1 assay endpoint. This assay endpoint, ATG_TAL_CIS, was analyzed with bidirectional fitting relative to DMSO as the negative control and baseline of activity. Using a type of inducible reporter, measures of mRNA for gain or loss-of-signal activity can be used to understand the background control at the transcription factor-level as they relate to the gene . Furthermore, this assay endpoint can be referred to as a secondary readout, because this assay has produced multiple assay endpoints where this one serves a background control function. To generalize the intended target to other relatable targets, this assay endpoint is annotated to the background measurement intended target family, where the subfamily is internal marker.
Human liver HepG2 cells are transiently transfected with multiple reporter transcription units (MRTUs) in 6-well plates using FuGene 6 reagent (Roche; 3 ml FuGene/1 mg DNA). The MRTU constructs are regulated by a cis-regulating element (promoter). […] A major difference between the CIS and TRANS system is that in CIS activities of endogenous TFs are measured, whereas the TRANS assay evaluates changes in activities of exogenous, chimeric NR-Gal4 proteins. […] At the end of 24 hour incubation, total RNA was isolated using TriZol reagent (Invitrogen). The isolated RNA is then reverse-transcribed using oligo(dT) primer and Mo-MLV reverse transcriptase (Invitrogen) with DNAse I (Ambion) treatment for 30 min. The one-tenth of the produced cDNA was amplified by PCR using Taq DNA polymerase (Invitrogen) and two reporter sequence-specific primers. The PCR products were fluorescently labeled by primer extension with 6-arboxyfluorescein (6-FAM) 5'-labeled reporter sequence-specific primer (2 min at 95 C, 20 s at 68 C and 10 min at 72 C) and these products were digested with 5U of HpaI (New England Biolabs) for 2h at 37 C. The fragments were purified using Qiaquick PCR columns (Qiagen), analyzed on an ABI 3130xL genetic analyzer (Applied Biosystems) with peak positions identified by using a set of X-rhodamine (ROX)-labeled MapMarker1000 molecular weight standards (BioVentures). The raw capillary electrophoresis data was processed using Attagraph software (Attagene).

SMILES | outcome
C=C(C)OC(C)=O | inactive
C1CNCCN1 | inactive
C=C(C)C1CC=C(C)C(OC(C)=O)C1 (stereo not given) | inactive
CCCCCCO | inactive
Cn1ccnc1 | inactive
CCCCCCCCCCCCCCCCCCOS(=O)(=O)O | inactive
C[Si](C)(C)N[Si](C)(C)C | inactive
CC(C)(O)Cc1ccccc1 | inactive
CCN1CN(CC)CN(CC)C1 | inactive
COCC(=O)O | inactive
CN1CCN(C)CC1 | inactive
C=CC(=O)NCOCCCC | inactive
NC(=O)Nc1ccccc1 | inactive
N#CC1(N)CCCCC1 | inactive
CC(=O)OC1CCCCC1C(C)(C)C (stereo not given) | inactive
CCOB(OCC)OCC | inactive
CC/C=C\CCOC(=O)c1ccccc1O | inactive
CC(C)=NNC(N)=S | inactive
CC(C)(CO)C(O)C(=O)NCCCO (stereo not given) | inactive
C[N+](C)(C)CCCNS(=O)(=O)C(F)(F)C(F)(F)C(F)(F)C(F)(F)C(F)(F)C(F)(F)C(F)(F)C(F)(F)F | inactive

SMILES | outcome
Cn1cccc1 | inactive
Cc1c(Cl)cccc1Cl | inactive
CC1OC(=O)C(C)OC1=O (stereo not given) | inactive
CCN(CC)c1cccc(C)c1 | inactive
CCC(C)N (stereo not given) | inactive
CC(C)CCOCc1ccccc1 | inactive
C=CC(=O)OCCCCCCCC(C)C | inactive
CC1=NN(c2ccc(S(=O)(=O)O)cc2)C(=O)C1N=Nc1ccccc1 (stereo not given) | inactive
COc1ccc(C(=O)c2ccccc2)c(O)c1 | inactive
CC1(C)CC(O)CC(C)(C)N1[O] | inactive
C=Cc1ccc(OC(C)=O)cc1 | inactive
O=S(=O)(O)c1ccc(N=Nc2c(O)ccc3ccccc23)cc1 | inactive
Cc1cc(C)n(CO)n1 | inactive
COC(Cc1ccccc1)OC | inactive
OCCCc1ccccc1 | inactive
CCOC(=O)OC(=O)OCC | inactive
O=C(OCc1ccccc1)c1ccc(O)cc1 | inactive
CCOC(=O)CC(=O)c1ccccc1 | inactive
CC(=O)OC/C=C(/C)CCC=C(C)C | inactive
CC(C)c1ccc2ncccc2c1 | inactive
